Screens from PubChem.
This is a sample that favours compounds with a hit; in the whole collection about 6.5% have one here.
TGFb inhibitor – inhibitors of TGF-b signaling | actives 1.2% (n = 410,000) | Potency, µM (series often up to 46.1 µM), hits mostly inhibitors | HepG2 CAGA-GFP TGF-b/SMAD3 reporter, GFP fluorescence, 18 h; TGF-beta stimulated, 500 pg/mL final; further: nearly all actives have a fitted effect of over 65% in size
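Smad-responsive CAGA-GFP expression was quantified in HEPG2 cells exposed to compounds and 500 pg/mL final TGF-beta for 18 h at 37 degrees C; unstimulated wells defined full inhibition.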
HepG2 viability – HepG2 cytotoxicity, counter-screen for TGF-b inhibitors. HepG2 CAGA-GFP viability, ATP luminescence, 18 h. Potency, µM (highest dose often 46.1 µM), most hits filed as cytotoxic. actives 0.76% (n = 410,000)
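HepG2 CAGA-GFP cells (1000/well, DMEM with 1% FBS) received compound, then TGF-beta at 500 pg/mL final, and were incubated 18 hours at 37 degrees C. Viability was read by CellTiter-Glo luminescence. Media-only wells were set as complete cell-killing and DMSO as no toxicity.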
HT1080NT lethal – kills 2HG-producing HT-1080-NT fibrosarcoma cells | HT-1080-NT fibrosarcoma viability, CellTiter-Glo ATP luminescence, 48 h | Potency, µM (series often up to 46.1 µM), most hits filed as cytotoxic | actives 1.6% (n = 360,000) | AID 686970;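 further: NT is the 2HG producing partner of a matched IDH1 knockdown line; nearly all actives have a fitted effect of over 55% in size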
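HT-1080-NT fibrosarcoma cells (2HG-overproducing), 750 cells/well in RPMI with 5% FBS, dosed after 2 h and incubated 48 h at 37C. CellTiter-Glo luminescence normalized to DMSO and no-cell wells; concentration-response curves fitted and classed.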
HT1080 IDH1KD tx – toxicity to HT-1080 IDH1 knockdown cells (counter line); HT-1080 IDH1 knockdown viability, ATP luminescence, 48 h; Potency, µM (highest dose often 46.1 µM), most hits filed as cytotoxic; actives 2% (n = 360,000); AID 686971
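In this qHTS, HT-1080 cells depleted of IDH1 are exposed for 48 h at 37 °C to compound titrations. Toxicity is scored from CellTiter-Glo luminescence, with DMSO as full viability and medium alone as none.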
IL1B secr inh – blocks inflammasome-driven IL-1 beta release. THP-1 LPS/ATP IL-1B secretion, AlphaLISA, 16 h; stronger effect = lower value. activity change, % at 57.5 µM. actives 4.7% (n = 360,000). AID 743279; in the data active means activity change below about -50%; inconclusive means mostly about -30% to -49%
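Secreted IL-1B measured by AlphaLISA bead assay after 16 h compound exposure of THP-1 cells; compounds (final up to 57.5 uM) added 1 h before LPS (250 ng/mL) and ATP (1.25 mM) stimulation; lower signal means less secretion.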
Giardia killer – Giardia lamblia killing; actives 0.15% (n = 340,000); Giardia lamblia trophozoite viability; activity change, % at 7.66 µM, hits read low; in the data active means activity change below about -80%; inconclusive means between about -30% and that limit;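 further: parasites exposed to compound for two days anaerobically before the ATP read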
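Trophozoites 100 cells/well + cpd; 48 hrs, 37 deg C, anaerobic. ATPLite 1-Step added, 15-30 min RT, luminescence read (ATP-based viability).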
Of the large screens only hits and unclear results are named; the others gave an inactive call. Unless noted, the call rests on the fitted dose curve; in most records, active means well fitted curve in the direction sought with a large enough effect; inconclusive means small, poorly fitted or top-dose-only effect, or another doubt; inactive means no such curve, though single readings can be large; an effect the other way counts as inactive or inconclusive.

Cc1ccc2c(Cl)cc(Cl)c(O)c2n1	TGFb inhibitor 13µM, HT1080 IDH1KD tx 8.2µM, IL1B secr inh -94
Cc1cccc2nc(-c3ccccc3)c(-c3ccc(CN4CCC(n5c(=O)[nH]c6ccccc65)CC4)cc3)nc12	HT1080NT lethal inconclusive, HT1080 IDH1KD tx inconclusive, IL1B secr inh -51 (no result: TGFb inhibitor, HepG2 viability, Giardia killer)
Cc1ccc(-n2c(O)c(/C=N/Nc3ccccc3)c(=O)[nH]c2=O)cc1C	HT1080NT lethal inconclusive, HT1080 IDH1KD tx 6.5µM
c1ccc2c(c1)OCC(C1=NCCN1)O2 (centres undefined)	TGFb inhibitor inconclusive, HT1080 IDH1KD tx inconclusive, IL1B secr inh -79
O=C1NC(=O)C(=Cc2cccc(OCCOc3ccccc3)c2)C(=O)N1	none
CC(C(=O)O)N(C(=O)c1ccccc1)c1ccc(F)c(Cl)c1 (centres undefined)	none
CC(C)(O)/C=C/C(=O)C(C)(O)C1C(O)CC2(C)C3CC=C4C(C=C(O)C(=O)C4(C)C)C3(C)C(=O)CC12C (centres undefined)	TGFb inhibitor inconclusive, HT1080NT lethal 0.65µM, HT1080 IDH1KD tx 0.15µM, IL1B secr inh -103
Cn1c(O)c(C=Nc2ccccc2)c(=O)n(C)c1=O	none
CCCCOC1OCN(C2CCCCC2)CC1(C)C (centres undefined)	none (no result: Giardia killer)
O=C(COc1ccc(Cl)cc1)N(c1ccc(Cl)cc1)C1CN2CCC1CC2 (centres undefined)	TGFb inhibitor 14µM, HT1080NT lethal 16µM, HT1080 IDH1KD tx 15µM, IL1B secr inh -95
CC(/C=N/NC(=O)c1cc(-c2ccncc2)nc2ccccc12)=C\c1ccco1	TGFb inhibitor inconclusive, HT1080NT lethal 0.89µM, HT1080 IDH1KD tx 1µM
CN1C[C@H](CO)C[C@@H]2c3cccc4[nH]cc(c34)C[C@H]21	none
CSCCC(c1nnnn1Cc1ccccc1)N1CCC2(CC1)C(=O)NCN2c1ccccc1 (centres undefined)	TGFb inhibitor inconclusive, HT1080NT lethal inconclusive (no result: Giardia killer)
O=C(NCCN1CCC(n2c(=O)[nH]c3ccccc32)CC1)c1ccc2ccccc2c1	HT1080 IDH1KD tx inconclusive (no result: TGFb inhibitor, HepG2 viability, IL1B secr inh, Giardia killer)
CCN(c1ccc(C(O)(C(=O)OC)C(F)(F)F)cc1)S(=O)(=O)c1ccc(C)cc1 (centres undefined)	none
Cc1ccc(O)c(C(=O)c2cc(C(=O)NCCC(C)C)c(=O)n(CCC(C)C)c2)c1	TGFb inhibitor inconclusive, IL1B secr inh -56
Cc1c(C=C2C(=O)N(C)C(=S)N(C)C2=O)c2ccccc2n1CC(=O)NCC1CCCO1 (centres undefined)	none
C[n+]1c2ccccc2nc2ccc(NCCO)cc21	none
O=C(CN1C(=O)CN=C(c2ccccc2)c2ccccc21)NCc1ccco1	none
COC(=O)C(NC(C)=O)(Nc1nc2c(C)cc(C)cc2s1)C(F)(F)F (centres undefined)	HT1080NT lethal 16µM, HT1080 IDH1KD tx 13µM
Clc1ccccc1CNC1CN2CCC1CC2 (centres undefined)	none
C[C@]12CC[C@H](O)C[C@H]1CCC1C2CC[C@]2(C)[C@@H](c3ccc(=O)oc3)C[C@H]3O[C@]132 (some centres undefined)	TGFb inhibitor 7.9µM, HepG2 viability 6.3µM (no result: HT1080NT lethal, HT1080 IDH1KD tx, IL1B secr inh, Giardia killer)
N#CC(C#N)=C(C#N)c1ccc(Nc2ccccc2)cc1	IL1B secr inh -90
COc1cc(C2c3cc4c(c(O)c3CC3COC(=O)C32)OCO4)cc(OC)c1OC (centres undefined)	HT1080NT lethal 0.0052µM, HT1080 IDH1KD tx inconclusive
O=C(COc1ccc(Br)cc1)N1CCN(C2CCCC2)CC1	none
CC(=O)C1CCC2C3CCC4CC(O)CCC4(C)C3CCC12C (centres undefined)	HT1080NT lethal inconclusive, HT1080 IDH1KD tx inconclusive
COc1ccc(OCC(=O)N2CCN(CCc3ccncc3)CC2)cc1	none (no result: HT1080NT lethal, HT1080 IDH1KD tx, IL1B secr inh, Giardia killer)
CCCCCCn1c(=O)c(C(=O)Nc2ncccc2C)c(O)c2ccccc21	HT1080NT lethal inconclusive, HT1080 IDH1KD tx inconclusive
COc1ccc(S(=O)(=O)Nc2cc([N+](=O)[O-])ccc2OC)cc1	HT1080NT lethal 13µM, HT1080 IDH1KD tx 16µM
O=c1c2ccccc2nc(Cc2ccccc2)n1-c1cccc(O)c1	TGFb inhibitor inconclusive
C[C@]12CCC3C(CC[C@H]4C[C@@H](O)CC[C@]34C)C1CC[C@@H]2OC(=O)[C@H](N)CCCCN (some centres undefined)	IL1B secr inh -72
COc1ccc(-n2nnnc2C(c2cccs2)N2CCC3(CC2)C(=O)NCN3c2ccccc2)cc1 (centres undefined)	TGFb inhibitor inconclusive, HT1080NT lethal inconclusive, HT1080 IDH1KD tx inconclusive, IL1B secr inh -57 (no result: Giardia killer)
C=C1[C@@H](C)[C@H]2[C@H](Cc3ccccc3)NC(=O)[C@]23OC(=O)/C=C/[C@H](O)CCC[C@@H](C)C/C=C/[C@H]3[C@@H]1O	TGFb inhibitor inconclusive, HT1080NT lethal 1.3µM, HT1080 IDH1KD tx 0.73µM
CN1CCN(CCOC2c3ccccc3CSc3ccc(Cl)cc32)CC1 (centres undefined)	TGFb inhibitor inconclusive, HT1080NT lethal 16µM, HT1080 IDH1KD tx inconclusive, IL1B secr inh -87
CC(C)c1ccc(OCC(=O)N2CCN(CCc3ccccn3)CC2)cc1	none (no result: HT1080NT lethal, HT1080 IDH1KD tx, IL1B secr inh, Giardia killer)
CSCCC(c1nnnn1-c1c(C)cccc1C)N1CCC2(CC1)C(=O)NCN2c1ccccc1 (centres undefined)	TGFb inhibitor 11µM, HT1080NT lethal inconclusive, HT1080 IDH1KD tx inconclusive, IL1B secr inh inconclusive (no result: Giardia killer)
COc1ccc(S(=O)(=O)N2CCOCC2)cc1NC(=O)COC(=O)Cc1ccccc1	none
COc1ccc(-n2nnnc2C(CCSC)N2CCC3(CC2)C(=O)NCN3c2ccccc2)cc1 (centres undefined)	TGFb inhibitor inconclusive (no result: Giardia killer)
COc1ccc(-n2nnnc2C(CCc2ccccc2)N2CCC3(CC2)C(=O)NCN3c2ccccc2)cc1 (centres undefined)	TGFb inhibitor inconclusive, HT1080NT lethal inconclusive, HT1080 IDH1KD tx inconclusive, IL1B secr inh -67 (no result: Giardia killer)
